# Laboratory results as given in the supplement of paper PMC6522484.
# ± gives the standard deviation of the averaged measurements.
# Columns and labels:
# DLD1 [1] = test: cell viability (CellTiter-Glo) relative to plate median (fraction of plate median); higher = more viable cells; conditions: 5 µM; treatment time 24 h; reporter: 7TFP
# Procedure, shortened: (§1)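 Colorectal cancer cell lines stably carrying lentiviral TCF/Wnt firefly luciferase reporters (7TFP or TCF4/Wnt) were plated in 384-well plates and, 24 h later, given library compounds at a final 5 µM for 24 h. Firefly luciferase or CellTiterGlo luminescence was read on parallel plates with a Tecan F500 reader. Each well's signal was normalised to the plate median in webcellHTS2 (additive, without log transformation). Values are the mean of two independent replicates.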
# HCT116 = test: as above; conditions: 5 µM; treatment time 24 h; reporter: TCF4/Wnt
# Procedure, shortened: as §1
# SW480 [2] = test: as above; conditions: 5 µM; treatment time 24 h; reporter: 7TFP
# Procedure, shortened: as §1
# DLD1 [3] = test: TCF/Wnt firefly luciferase reporter signal relative to plate median (fraction of plate median); higher = higher Wnt reporter signal; conditions: 5 µM; treatment time 24 h; reporter: 7TFP
# Procedure, shortened: as §1
# SW480 [4] = test: as above; conditions: 5 µM; treatment time 24 h; reporter: 7TFP
# Procedure, shortened: as §1
Structure (SMILES),cell viability (DLD1 [1]),cell viability (HCT116),cell viability (SW480 [2]),TCF/Wnt firefly luciferase reporter signal (DLD1 [3]),TCF/Wnt firefly luciferase reporter signal (SW480 [4])
CC[C@H]1OC(=O)[C@H](C)[C@@H](O[C@H]2C[C@@](C)(OC)[C@@H](O)[C@H](C)O2)[C@H](C)[C@@H](O[C@@H]2O[C@H](C)C[C@H](N(C)C)[C@H]2O)[C@](C)(O)C[C@@H](C)[C@@H]2N[C@@H](COCCOC)O[C@H]([C@H]2C)[C@]1(C)O,1.02 ± 0.049,0.991 ± 0.027,0.931 ± 0.0028,0.975 ± 0.05,0.998 ± 0.045
CCN(CC)C(=S)SSC(=S)N(CC)CC,0.764 ± 0.14,0.504 ± 0.17,0.938 ± 0.12,1.02 ± 0.41,0.842 ± 0.043
CC[C@H]1OC(=O)[C@H](C)[C@@H](O[C@H]2C[C@@](C)(OC)[C@@H](O)[C@H](C)O2)[C@H](C)[C@@H](O[C@@H]2O[C@H](C)C[C@H](N(C)C)[C@H]2O)[C@](C)(O)C[C@@H](C)/C(=N\OCOCCOC)[C@H](C)[C@@H](O)[C@]1(C)O,1.03 ± 0.079,1.12 ± 0.26,1.12 ± 0.057,0.907 ± 0.13,1.03 ± 0.05
N=C(N)N,0.982 ± 0.025,0.95 ± 0.16,1.02 ± 0.014,0.924 ± 0.076,1.025 ± 0.0071
O=C(O)CN(CC(=O)O)Cc1cc2c(cc1O)Oc1cc(O)c(CN(CC(=O)O)CC(=O)O)cc1C21OC(=O)c2ccccc21,0.965 ± 0.03,0.914 ± 0.089,0.96 ± 0.053,0.909 ± 0.13,0.895 ± 0.12
"Oc1cccc2nc3c(O)cccc3nc12 [1,6-Phenazinediol]",1.12 ± 0.014,0.992 ± 0.069,1.01,1.12 ± 0.042,1.12 ± 0.12
O=C(O)c1ccccc1OP(=O)(O)O,0.9465 ± 0.0035,0.9665 ± 0.0092,0.911 ± 0.028,0.939 ± 0.042,0.932 ± 0.04
O=C1NC(Cc2ccc(O)cc2)C(=O)NC1Cc1ccc(O)cc1 (stereo not given) [Cyclo(tyrosyltyrosyl)],0.902 ± 0.091,0.942 ± 0.11,0.953 ± 0.011,1.04 ± 0.057,0.98 ± 0.023
"CC(C)CCC[C@@H](C)[C@H]1CC[C@H]2[C@@H]3C[C@@H](O)[C@@]4(O)C[C@@H](O)CC[C@]4(C)[C@H]3CC[C@]12C [CHOLESTAN-3beta,5alpha,6beta-TRIOL]",0.991 ± 0.041,0.924 ± 0.083,0.967 ± 0.016,0.9 ± 0.086,0.891 ± 0.076
O=c1c2cc(O)c(O)cc2oc2cc(O)c([C@@H]3O[C@H](CO)[C@@H](O)[C@H](O)[C@H]3O)c(O)c12,1.09 ± 0.13,1.045 ± 0.0071,1.05 ± 0.035,0.988 ± 0.06,0.957 ± 0.061
COc1ccc(-c2cc(=O)c3c(OC(C)=O)cc(OC(C)=O)cc3o2)cc1,1.04 ± 0.064,1.07 ± 0.13,1.17 ± 0.057,1.09,1.21 ± 0.092
CCCCC[C@H](CC(=O)O)C(=O)O,0.996 ± 0.091,0.953 ± 0.095,0.974 ± 0.03,1.15 ± 0.085,1.03 ± 0.021
C=C(NC(=O)C(=C)NC(=O)c1csc(C2=N[C@@H]3c4csc(n4)[C@H]4NC(=O)c5csc(n5)[C@H]([C@](C)(O)[C@@H](C)O)NC(=O)[C@H]5CSC(=N5)/C(=C/C)NC(=O)[C@H]([C@@H](C)O)NC(=O)c5csc(n5)[C@]3(CC2)NC(=O)[C@H](C)NC(=O)C(=C)NC(=O)[C@H](C)NC(=O)[C@H]([C@@H](C)CC)N[C@@H]2C=Cc3c([C@H](C)O)cc(nc3[C@H]2O)C(=O)O[C@@H]4C)n1)C(N)=O,0.927 ± 0.044,1.05,0.999 ± 0.044,0.966 ± 0.18,1.05 ± 0.071
O=C(c1ccccc1)c1ccc2n1CCC2C(=O)O (stereo not given),1.03 ± 0.095,0.929 ± 0.16,1 ± 0.023,0.911 ± 0.066,0.924 ± 0.021
COc1c2c(c(O)c3c4c(c(C)cc13)[C@@H]1O[C@@]3(C(OC)OC)O[C@@H]1[C@@](O[C@H]1CC(O)[C@@](O)(C(C)=O)C(C)O1)(O4)[C@@]3(O)Cn1cnc3nc(N)[nH]c(=O)c31)C(=O)C(O)CC2O[C@H]1CC(C)(O)[C@H](OC(C)=O)C(C)O1 (stereo not given in full) [Gutingimycin],0.932 ± 0.022,0.966 ± 0.0057,0.946 ± 0.059,0.87 ± 0.14,0.898 ± 0.07
C=C1CC[C@H](O)C/C1=C/C=C1\CCC[C@]2(C)[C@@H]([C@H](C)CCCC(C)C)CC[C@@H]12,1.025 ± 0.0071,0.969 ± 0.044,0.97 ± 0.057,0.84 ± 0.04,0.882 ± 0.054
CN(C)CCC=C1c2ccccc2CCc2ccccc21,0.958 ± 0.036,0.997 ± 0.047,0.989 ± 0.016,0.952 ± 0.061,0.963 ± 0.046

Structure (SMILES),cell viability (DLD1 [1]),cell viability (HCT116),cell viability (SW480 [2]),TCF/Wnt firefly luciferase reporter signal (DLD1 [3]),TCF/Wnt firefly luciferase reporter signal (SW480 [4])
O=C(NCO)c1cccnc1,0.952 ± 0.027,0.921 ± 0.022,1.04 ± 0.028,1.02 ± 0.13,0.959 ± 0.013
CC(C)CCC[C@@H](C)[C@H]1CC[C@H]2[C@@H]3CC=C4CC(=O)CC[C@]4(C)[C@H]3CC[C@]12C,1 ± 0.026,1.015 ± 0.0071,1.03 ± 0.048,0.979 ± 0.13,0.974 ± 0.19
COc1ccc(C(=O)c2ccccc2)c(O)c1,1.04 ± 0.042,1.185 ± 0.0071,1.01 ± 0.016,0.8625 ± 0.0064,1.05 ± 0.028
CCCC1O[C@@H]2C[C@H]3[C@@H]4CCC5=CC(=O)C=C[C@]5(C)[C@H]4[C@@H](O)C[C@]3(C)[C@]2(C(=O)CO)O1 (stereo not given in full),1.03 ± 0.014,0.938 ± 0.1,0.912 ± 0.015,1.09 ± 0.071,0.81 ± 0.04
O=C1NCCN(C(=O)[C@H](Cc2ccccc2)NC(=O)[C@@H]2CCCN2)C1=O [Prolyl-phenylalanyl-diketopiperazine],1.04 ± 0.15,1.02 ± 0.035,1.02 ± 0.021,0.984 ± 0.02,0.918 ± 0.0014
O=c1cc[nH]c(=S)[nH]1 [Thiouracil],1.08 ± 0.17,1.12 ± 0.11,1.04 ± 0.064,0.944 ± 0.093,0.8625 ± 0.00071
CCN(CC)C(=O)c1cccc(C)c1,0.954 ± 0.041,1.01 ± 0.05,0.991 ± 0.028,1.03 ± 0.079,0.923 ± 0.061
CC[C@H]1OC(=O)[C@H](C)[C@@H](O[C@H]2C[C@@](C)(OC)[C@@H](O)[C@H](C)O2)[C@H](C)[C@@H](O[C@@H]2O[C@H](C)C[C@H](N(C)C)[C@H]2O)[C@](C)(OC)C[C@@H](C)C(=O)[C@H](C)[C@@H](O)[C@]1(C)O,0.858 ± 0.099,0.931 ± 0.0071,1.05 ± 0.042,0.996 ± 0.021,1.125 ± 0.0071
Nc1ncn([C@@H]2O[C@H](CO)[C@@H](O)[C@H]2O)c(=O)n1,0.992 ± 0.011,0.945 ± 0.035,1.07 ± 0.092,1.01 ± 0.13,1.085 ± 0.0071
C=C1CCC2C(CC2(C)C)C(=O)CCC1O (stereo not given),0.969 ± 0.037,0.962 ± 0.023,0.97 ± 0.0014,0.932 ± 0.025,0.9285 ± 0.0064
CC(C)=CCC/C(C)=C\CO,0.992 ± 0.082,1.02 ± 0.042,1.1 ± 0.05,0.999 ± 0.016,0.964 ± 0.046
O=C(O)/C=C(\CC(=O)O)C(=O)O,1.05 ± 0.014,0.98 ± 0.018,1 ± 0.011,1.11 ± 0.035,0.978 ± 0.059
COc1ccc(CC(=O)c2ccc(O)cc2O)cc1,0.962 ± 0.054,0.955 ± 0.14,0.995 ± 0.036,1.13 ± 0.057,1.07 ± 0.078
CC[C@H]1OC(=O)[C@H](C)C(=O)[C@H](C)[C@@H](O[C@@H]2O[C@H](C)C[C@H](N(C)C)[C@H]2O)[C@](C)(OC)C[C@@H](C)C(=O)[C@H](C)[C@H]2N(CCCCn3cnc(-c4cccnc4)c3)C(=O)O[C@]12C,0.997 ± 0.018,0.968 ± 0.1,1.02 ± 0.04,1.07 ± 0.05,1.07 ± 0.035
COc1ccccc1OCC(O)COC(N)=O (stereo not given),1.02 ± 0.076,1.01 ± 0.089,0.995 ± 0.035,0.982 ± 0.054,0.967 ± 0.047
C=C(C)[C@@H]1CC[C@]2(C(=O)O[C@@H]3O[C@H](CO[C@@H]4O[C@H](CO)[C@@H](O[C@@H]5O[C@@H](C)[C@H](O)[C@@H](O)[C@H]5O)[C@H](O)[C@H]4O)[C@@H](O)[C@H](O)[C@H]3O)CC[C@]3(C)[C@H](C[C@@H](O)[C@@H]4[C@@]5(C)[C@@H](CC(=O)O)OC(C)(C)[C@@H]5CC[C@]43C)[C@@H]12 [Isochiisanoside (6)],0.92 ± 0.055,0.934 ± 0.0028,0.915 ± 0.066,0.953 ± 0.15,0.945 ± 0.0071
COc1c2c(c(O)c3c4c(c(C)cc13)C1OC3(C(OC)OC)OC1C(O[C@H]1C[C@@H](O)[C@@](O)(C(C)=O)[C@H](C)O1)(O4)C3(O)CO)C(=O)C(O)CC2O[C@H]1C[C@@](C)(O)[C@H](OC(C)=O)[C@H](C)O1 (stereo not given in full) [Trioxacarcin B],1.09 ± 0.29,1.11 ± 0.014,1.06,0.739 ± 0.21,0.893 ± 0.14
